Screens: PubChem, several laboratories
Only some compounds are listed: those with a hit (about 5.9% of all), similar ones and a draw of the others.
ABHD5-PLIN5 inh = inhibitors of human ABHD5-perilipin-5 interaction; 360,000 tested, 0.78% active; inhibition, % at 4 µM; Q00G26+Q8WTS1; Split G. princeps luciferase complementation, luminescence, 4 h;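 active means inhibition above the mean inhibition across every tested compound plus 3 SD, cut at about 22% in these data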;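 further: 0% = DMSO only wells and the 100% control is not disclosed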
PRMT1 FP inh = PRMT1 (human) inhibition, primary screen; Q99873; 370,000 tested, 1.3% active; inhibition, % at 2.79 µM; recombinant PRMT1, activity-based probe fluorescence polarization;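 active means inhibition above about 21% made by adding two undisclosed values, limit read from the data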
Target sequence (Q99873 whole entry, looked up): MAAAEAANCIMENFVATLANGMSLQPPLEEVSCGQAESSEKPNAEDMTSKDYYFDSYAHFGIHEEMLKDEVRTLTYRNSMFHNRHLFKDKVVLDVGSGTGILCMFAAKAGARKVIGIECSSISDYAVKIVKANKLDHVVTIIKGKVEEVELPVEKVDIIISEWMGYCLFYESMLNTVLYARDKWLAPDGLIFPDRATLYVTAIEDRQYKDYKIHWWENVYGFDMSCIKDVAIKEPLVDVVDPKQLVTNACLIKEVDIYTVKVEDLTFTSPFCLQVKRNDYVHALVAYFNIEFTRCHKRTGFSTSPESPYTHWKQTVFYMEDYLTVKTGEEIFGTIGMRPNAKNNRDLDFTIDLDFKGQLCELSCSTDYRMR
ALR inh = blocks human ALR sulfhydryl oxidase activity; purified ALR, DTT oxidation, H2O2 HRP-luminol luminescence; P55789; 290,000 tested, 3.8% active; inhibition, % (concentration not given with the values);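 active means mean replicate inhibition above about 79%, with every replicate also reaching it, limit read from the data; inconclusive means only one of the two criteria met; inactive means mean below limit and not every replicate reaching it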
Target sequence (P55789 whole entry, looked up): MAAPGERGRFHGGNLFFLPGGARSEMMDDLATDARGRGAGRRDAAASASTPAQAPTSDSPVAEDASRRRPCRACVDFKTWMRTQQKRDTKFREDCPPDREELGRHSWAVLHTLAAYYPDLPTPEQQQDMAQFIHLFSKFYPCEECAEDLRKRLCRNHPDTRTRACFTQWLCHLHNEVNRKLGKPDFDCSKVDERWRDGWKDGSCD
rCAG binder = binds r(CAG) RNA repeats; inhibition, % at 3 µM; r(CAG) RNA repeat, TO-PRO-1 dye displacement fluorescence; 370,000 tested, 1.3% active;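 active means inhibition above the plate cutoff, the mean of all test compounds on that plate plus 3 SD, cut at about 35% in these data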;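 further: 0% = DMSO alone and 100% = 100 µM mitoxantrone as full dye displacement; higher means more dye released from RNA so lower well fluorescence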
LANA-H2A inh = blocks KSHV LANA binding to histone H2A/H2B. cell-free LANA-H2A/H2B peptide, fluorescence polarization. Q9QR71. 320,000 tested, 0.6% active. inhibition, % (concentration not given with the values); in the data active means inhibition mostly above about 10%, no sharp cut-off; inactive means mostly below about 6.7%
Rtt109 Vps75 = blocks Candida albicans Rtt109/Vps75 acetyltransferase activity; Q5AAJ8; purified Rtt109/Vps75, ThioGlo CoA-SH fluorescence, 4 h; inhibition, % at 34.9 µM; 330,000 tested, 0.16% active; AID 540336;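 active means inhibition of at least 50% in every replicate; inconclusive means best replicate reaches 50% inhibition but some replicates fall short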
PRMT1 inh conf = confirmation of human PRMT1 inhibitors; shares compounds with PRMT1 FP inh; recombinant His-PRMT1, activity-based probe fluorescence polarization; inhibition, % at 2.79 µM; 3,300 tested, 42% active; AID 687036;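 active means mean inhibition across replicates above the hit cutoff derived for the earlier primary screen, cut at about 22% in these data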
Active calls of the source: *; u = inconclusive; x = no result shown; ! = repeats disagree.

SMILES	ABHD5-PLIN5 inh	PRMT1 FP inh	ALR inh	rCAG binder	LANA-H2A inh	Rtt109 Vps75	PRMT1 inh conf
Cc1ccc(NCCC(=O)c2cccc([N+](=O)[O-])c2)c(C)c1	1	37*	u	4	7	2	40*
C[C@@]12C[C@@H]3C(=O)N(Cc4ccccc4)CC(=O)N3[C@@H]1N(S(=O)(=O)c1ccccc1)c1ccccc12	x	1	x	8	x	x	x
COc1ccc(N2C(=O)CS(=O)C(c3ccccc3)C2=O)cc1 (stereo not drawn)	3	95*	98*	9	-16	-10	97*
O=c1[nH]c(-[n+]2ccc3ccccc3c2)c(/C=N/N=C(\[O-])c2ccccc2)s1	-10	54*	62	-5	0	u	1
O=C1C(=Cc2cccc(O)c2O)SC(=S)N1CCCN1CCOCC1	-25	82*	x	28	x	x	83*
CCOc1cc(CNn2cn[nH]c2=S)cc(Cl)c1OCc1ccccc1F	-9	32*	90*	20	2	7	5
O=C(O)CN1C(=O)/C(=C/c2ccc(N3CCCCC3)o2)SC1=S	2	38*	x	25	2	5	37*
N#Cc1cccc(NC(=O)OCCCN2CCC3(CCCCC3)C2=O)c1	x	-2	x	-2	x	x	x
COc1ccc(OC)c(S(=O)(=O)NC(=O)C2(C)CCN2C(=O)Cc2ccccc2)c1 (stereo not drawn)	-7	-1	x	0	x	x	x
N#Cc1ccc(C(C(=O)NC2CCCCC2)n2c(=O)c(-c3ccccc3)nc3ccccc32)cc1 (stereo not drawn)	2	-2	x	8	x	x	x
O=C1NC(=O)C2(CCCCCCCCCCC2)N1	0	2	x	-2	-3	-1	x
O=C(/C=C/c1ccc([N+](=O)[O-])cc1)N(c1ccccn1)C1CCCCC1	-8	28*	x	11	-2	1	20
CC(=O)Nc1ccc(N/C=C/C(=O)c2ccco2)cc1	2	-1	-1	3	2	11	x
O=C(CSc1nnc(-c2ccccc2)n1-c1ccc(Cl)cc1)Nc1ccc2cn[nH]c2c1	x	-2	x	4	x	x	x
Cc1cc(=O)c2c(ccc3c(=O)cc(C)[nH]c32)[nH]1	x	-2	x	3	x	x	x
COc1ccc(S[C@]2(C(=O)N3CCN(c4ncccn4)CC3)CC(=O)N(C(=O)C3CC3)[C@@H]2c2ccc(OC)cc2)cc1	x	-3	x	14	x	x	x
COC(=O)C(C)Sc1nnc(Cc2cc(=O)[nH]c(=O)[nH]2)n1-c1cccc(OC)c1 (stereo not drawn)	-3	1	27	3	-5	-10	x
CCOc1ccc2nc(Cl)c(C3CC(c4ccco4)=NN3S(=O)(=O)c3ccccc3)cc2c1 (stereo not drawn)	15	32*	-1	31	-1	-5	0
NC(=O)C(c1ccccc1)c1ccc(C(=O)c2ccccc2)cc1 (stereo not drawn)	1	4	-7	-3	-1	-3	x
Cc1ccc2c(c1)C1(SC(C)C(=O)N1c1ccc(Cl)cc1)C(=O)N2 (stereo not drawn)	0	-4	x	1	x	x	x
CC(=Nc1ccccc1)C1=C(O)C(Cc2ccccc2)NC1=O (stereo not drawn)	-9	-1	x	1	x	0	x
CN1CCc2nc(SCC(=O)Nc3ccc(OC(F)(F)F)cc3)c(C#N)c(-c3cccs3)c2C1	8	40*	99*	21	3	9	41*
COC(=O)C[C@@H]1C[C@@H]2c3cc(NS(=O)(=O)c4ccc(F)cc4)ccc3O[C@@H]2[C@@H](CO)O1	8	-1	x	2	x	x	x
CC(C)c1ccc(N2C(=O)CC(Sc3ncn[nH]3)C2=O)cc1 (stereo not drawn)	3	61*	6	8	5	10	64*
Cc1ccc(NS(=O)(=O)c2ccc3c(c2)n(C)c(=O)n3C)cc1C	-4	25*	-2	1	2	4	8
SMILES	ABHD5-PLIN5 inh	PRMT1 FP inh	ALR inh	rCAG binder	LANA-H2A inh	Rtt109 Vps75	PRMT1 inh conf
O=C1CC(NCCc2ccccc2)C(=O)N1CCc1ccccc1 (stereo not drawn)	9	38*	-1	-6	0	2	0
O=c1c2ccccc2nnn1CSc1nc2ccccc2c(=O)n1CCCO	5	25*	1	-2	2	2	0
Oc1ccc(Br)cc1C=Nc1ccc2c3c(cccc13)CC2	2	56*	x	-21	x	5	9
COC(=O)C1=C(Nc2ccccc2NC(=O)c2ccccc2C(=O)O)CSC1	-14	26*	x	3	-3	2	6
COc1ccc(N2C(=O)CC(Sc3ncn[nH]3)C2=O)c(OC)c1 (stereo not drawn)	14	89*	-1	4	0	1	36*
CCN1C[C@@H]2[C@@H]3C(=O)N(Cc4ccccc4)C(=O)[C@@H]3[C@](CC)(C(=O)OC)N2C1=NCc1ccccc1	-3	32*	x	-1	x	3	6
Cc1ccc(N2C(=O)C3C4C=CC(CNC(=S)Nc5cccc(Cl)c5)(O4)C3C2=O)cc1 (stereo not drawn)	4	90*	-1	11	1	2	53*
Cc1ccc(S(=O)(=O)N2CCN(C(=O)Cn3c(=O)oc4ccccc43)CC2)c(C)c1	4	3	-20	2	0	12	x
O=C(O)c1ccc2ncsc2c1	-4	25*	u	2	3	-1	13
CC(=O)c1cc(NC(=O)c2ccccc2)c(=O)oc1C	9	20	5	3	0	1	x
Cc1ccc([C@H]2C[C@@H](n3cc(-c4ccc(F)cc4)nn3)[C@H](O)CN2C(=O)C2CCCCC2)cc1	1	0	x	4	x	x	x
CC(C)c1nnc(N2C(=O)C(O)=C(C(=O)c3cccs3)C2c2ccccc2)s1 (stereo not drawn)	4	79*	x	-73	x	4	76*
O=c1ccc2cc3c4c(c2o1)CCCN4CCC3	-4	72*	-68	-66	-2	-187	67*
CNC(=S)N/N=C/c1cc(Br)cc(Br)c1O	4	-1	x	10	-5	-23	x
O=C(COc1ccccc1C(=O)O)Nc1cccc2ccccc12	6	0	-23	5	7	0	x
O=C(CN1C(=O)C2(OCCCO2)c2ccccc21)NCc1ccc(F)cc1	x	-3	x	1	x	x	x
CCCCC(=O)OCC(=O)C1(O)Cc2c(O)c3c(c(O)c2C(OC2CC(NC(=O)C(F)(F)F)C(O)C(C)O2)C1)C(=O)c1c(OC)cccc1C3=O (stereo not drawn)	-9	25*	x	18	x	3	15
O=C(Nc1ccc2c(c1)OCO2)OC1CCC12CCC(c1ccccc1)CC2 (stereo not drawn)	x	1	x	5	x	x	x
